Records with an inconclusive call do not appear. The source made the active and inactive calls. Unless noted, the call rests on the fitted dose curve; in most records, active means well fitted curve in the direction sought with a large enough effect; inconclusive means small, poorly fitted or top-dose-only effect, or another doubt; inactive means no such curve, though single readings can be large; an effect the other way counts as inactive or inconclusive.
How the values were obtained:
[1] = Primary qHTS for inhibitors of La Crosse Virus (LACV) - induced cell death in SH-SY5Y cells (AID 1508616);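 further: top concentration of the series differs between compounds; 0% = infected DMSO wells and 100% = uninfected DMSO wells; higher means more rescue of cells from virus-induced death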
In short: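 Cytopathicity rescue screen: compounds pinned onto SH-SY5Y cells, which are then infected with LACV (MOI 0.01) and held 6 days at 37C. Percent activity is scaled between infected DMSO control and uninfected DMSO control.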

[2] = molecular target: Calcium and integrin-binding protein 1 (Homo sapiens) (UniProt Q99828); test: Validation qHTS for Identification of Calcium Integrin Binding protein 1 (CIB1) Competitor (AID 1508618); further: on the % scale 0 is the no-effect control and ±100 the full control effect
In short: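 Fluorescence polarization with 1 uM CIB1-GST and 100 nM FITC-alphaIIb peptide in HEPES pH 7.4, NaCl, 5 mM CaCl2, Tween20. Compounds at up to 114 uM final, preincubated with protein 15 min; read after 15 min more at RT.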

[3] = molecular target: Calcium and integrin-binding protein 1 (Homo sapiens) (UniProt Q99828); test: Primary qHTS for Identification of Calcium Integrin Binding Protein 1 (CIB1) Competitor (AID 1508620);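 further: GST tagged CIB1 binding a fluorescein labelled alphaIIb integrin peptide tracer; top concentration of the series differs between compounds; on the % scale 0 is the no-effect control and ±100 the full control effect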
In short: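 CIB1-GST (1 uM final) and compound incubated 15 min at room temperature before adding FITC-alphaIIb peptide tracer (100 nM final). Competition for binding read by fluorescence polarization (ex 480, em 540) after another 15 min at room temperature.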

[4] = A High-Content qHTS Against Drug Library for the Identification of Small Molecules that Inhibit DYT1 Early Onset Primary Dystonia-Associated Cell Pathology (AID 1645839; calls by dose curve)
In short: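 High-content imaging quantified EGFP-TorsinA mislocalization in HEK293-derived cells inducibly expressing DYT1 mutant torsinA, after 48 h exposure to compound given together with tetracycline induction. Cell count served as a toxicity channel alongside %pathology.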

[5] = molecular target: Cytochrome P450 2D6 (Homo sapiens) (UniProt P10635); test: Cytochrome P450 family 2 subfamily D member 6 (CYP2D6) small molecule antagonists: luciferase biochemical (cell-free) qHTS assay (AID 1645840; active means well fitted curve in the direction sought with a large enough effect in the repeat runs; an effect the other way counts as inactive or inconclusive; further: nearly all actives have a fitted effect of over 55% in size; further: potency means the concentration at half of the fitted maximal effect)
In short: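 P450-Glo CYP2D6 system: proluciferin substrate converted by enzyme to luciferin, read by luminescence proportional to activity. Enzyme-substrate mix with compound 10 min at room temperature, then NADPH regeneration 1 h before detection reagent.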

[6] = molecular target: Cytochrome P450 2C9 (Homo sapiens) (UniProt P11712); test: Cytochrome P450 family 2 subfamily C member 9 (CYP2C9) small molecule antagonists: luciferase biochemical (cell-free) qHTS assay (AID 1645842; active means well fitted curve in the direction sought with a large enough effect in the repeat runs; an effect the other way counts as inactive or inconclusive; further: nearly all actives have a fitted effect of over 55% in size; further: potency means the concentration at half of the fitted maximal effect)
In short: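 P450-Glo CYP2C9 system: proluciferin substrate with enzyme in mix containing 0.4% BSA, 10 min at room temperature, then NADPH regeneration solution added and incubated 1 h at 37C. Detection reagent stopped reaction; luminescence read after 20 min as RLU.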

[7] = Cytotoxicity counterscreen for inhibitors of SARS-CoV-2 cell entry (AID 1645845; calls by dose curve; further: nearly all actives have a fitted effect of over 50% in size)
In short: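 ATP-content luminescence (ATPLite 1step, 15 min RT) read after 48 h compound exposure of Expi293F cells stably expressing human ACE2; normalized to cells-only wells and media-only wells.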

[8] = Primary qHTS to identify inhibitors of SARS-CoV-2 cell entry (AID 1645846; calls by dose curve; further: nearly all actives have a fitted effect of over 45% in size; further: potency means the concentration at half of the fitted maximal effect); conditions: activity change, negative = inhibition: at 57.1 µM (top of the series) unless noted
In short: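 Luminescence readout (Bright-Glo luciferase) 48 h after pseudoparticle addition. HEK293-ACE2 cells, 1500/well; compound pre-incubation 1 h; Normalized to spike PP and bald PP.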

[9] = Primary qHTS for small molecule stabilizers of the endoplasmic reticulum resident proteome: Secreted ER Calcium Modulated Protein (SERCaMP) assay (AID 1508630); further: on the % scale 0 is the no-effect control and ±100 the full control effect
In short: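 The SH-SY5Y reporter protocol was run at 3 concentrations up to 38.3 uM (primary) or 11 concentrations (follow-up): 16 h compound, 100 nM thapsigargin for 4 h, then extracellular luciferase luminescence.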

[10] = Counterscreen qHTS for small molecule stabilizers of the endoplasmic reticulum resident proteome: GLuc-NoTag assay (AID 1508627);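 further: SH-SY5Y cells given compound then 100 nM thapsigargin to empty ER calcium; 0% = thapsigargin alone and -100% = DMSO vehicle control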
In short: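 Counterscreen line: SH-SY5Y-GLuc-NoTag cells, treated with compound 19 hr before a 4 hr, 100 nM thapsigargin calcium depletion. Secreted Gaussia luciferase in the medium was measured by luminescence after coelenterazine was added (0.07x final), with cells unlysed.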

[11] = Confirmatory qHTS for small molecule stabilizers of the endoplasmic reticulum resident proteome: Secreted ER Calcium Modulated Protein (SERCaMP) assay (AID 1508628); further: on the % scale 0 is the no-effect control and ±100 the full control effect; nearly all actives have a fitted effect of over 40% in size
In short: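 GLuc-SERCaMP-expressing SH-SY5Y cells, pretreated 16 h with compound, are challenged with thapsigargin to empty ER calcium stores; after 4 h, coelenterazine is added directly to the medium and luminescence is imaged.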

[12] = Cell Viability qHTS for small molecule stabilizers of the endoplasmic reticulum resident proteome (AID 1508629); conditions: cell viability counter-screen, 100 nM thapsigargin for final 4 h;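 further: human SH-SY5Y neuroblastoma cells carrying the GLuc-SERCaMP reporter; compound exposure about 46 h in total before the viability read; on the % scale 0 is the no-effect control and ±100 the full control effect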
[13] = molecular target: Cytochrome P450 3A4 (Homo sapiens) (UniProt P08684); test: Cytochrome P450 family 3 subfamily A member 4 (CYP3A4) small molecule antagonists: luciferase qHTS assay (AID 1645841; active means well fitted curve in the direction sought with a large enough effect in the repeat runs; an effect the other way counts as inactive or inconclusive; further: nearly all actives have a fitted effect of over 45% in size)
In short: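 Luminescent CYP3A4 activity readout: compounds plus enzyme-substrate mix 10 min at room temperature, reaction started with NADPH regenerating system for 1 h, stopped with detection reagent, read after 20 min. Ketoconazole served as control.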

[14] = Confirmatory qHTS to identify inhibitors of SARS-CoV-2 cell entry (AID 1645844; calls by dose curve; further: potency means the concentration at half of the fitted maximal effect; nearly all actives have a fitted effect of over 45% in size)
In short: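 Luminescence entry read-out after 48 h: spike-pseudotyped MLV particles (Wuhan-Hu-1, 19-aa C-terminal truncation) added to compound-pretreated (1 h) HEK293-ACE2 cells; Data were normalised to bald PP and spike PP wells.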

Cytochrome P450 2C9 (Homo sapiens), sequence (P11712 whole entry, looked up): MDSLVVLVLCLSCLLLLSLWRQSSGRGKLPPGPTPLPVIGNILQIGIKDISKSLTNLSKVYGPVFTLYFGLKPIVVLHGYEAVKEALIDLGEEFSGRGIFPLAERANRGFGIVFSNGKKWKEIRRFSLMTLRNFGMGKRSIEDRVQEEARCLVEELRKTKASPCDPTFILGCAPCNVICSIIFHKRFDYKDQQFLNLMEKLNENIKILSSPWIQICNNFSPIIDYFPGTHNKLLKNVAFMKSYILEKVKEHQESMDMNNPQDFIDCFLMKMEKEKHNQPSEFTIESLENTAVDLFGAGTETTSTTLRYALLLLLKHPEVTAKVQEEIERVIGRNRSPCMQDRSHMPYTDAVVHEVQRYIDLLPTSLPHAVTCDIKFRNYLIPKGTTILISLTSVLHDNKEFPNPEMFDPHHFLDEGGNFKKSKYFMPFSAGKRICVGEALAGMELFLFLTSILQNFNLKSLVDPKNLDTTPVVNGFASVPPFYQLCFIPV
Cytochrome P450 2D6 (Homo sapiens), sequence (P10635 whole entry, looked up): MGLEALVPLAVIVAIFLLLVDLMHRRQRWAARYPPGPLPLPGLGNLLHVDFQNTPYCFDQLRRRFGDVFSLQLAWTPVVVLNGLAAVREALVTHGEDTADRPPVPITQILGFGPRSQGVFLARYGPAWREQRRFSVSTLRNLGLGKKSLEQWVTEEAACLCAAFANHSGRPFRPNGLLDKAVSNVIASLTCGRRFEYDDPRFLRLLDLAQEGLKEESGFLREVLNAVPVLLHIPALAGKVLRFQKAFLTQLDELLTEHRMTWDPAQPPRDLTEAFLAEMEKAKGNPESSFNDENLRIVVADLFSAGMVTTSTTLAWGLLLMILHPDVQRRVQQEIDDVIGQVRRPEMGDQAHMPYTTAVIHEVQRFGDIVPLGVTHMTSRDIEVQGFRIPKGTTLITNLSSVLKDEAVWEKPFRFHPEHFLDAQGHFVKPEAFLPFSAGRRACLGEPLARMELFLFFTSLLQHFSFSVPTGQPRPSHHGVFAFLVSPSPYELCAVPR
Calcium and integrin-binding protein 1 (Homo sapiens), sequence (Q99828 whole entry, looked up): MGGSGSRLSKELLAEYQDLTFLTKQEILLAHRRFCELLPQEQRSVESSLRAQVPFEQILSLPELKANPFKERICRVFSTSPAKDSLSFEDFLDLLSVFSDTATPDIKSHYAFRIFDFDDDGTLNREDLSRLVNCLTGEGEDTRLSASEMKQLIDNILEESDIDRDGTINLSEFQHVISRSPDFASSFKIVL
Cytochrome P450 3A4 (Homo sapiens), sequence (P08684 whole entry, looked up): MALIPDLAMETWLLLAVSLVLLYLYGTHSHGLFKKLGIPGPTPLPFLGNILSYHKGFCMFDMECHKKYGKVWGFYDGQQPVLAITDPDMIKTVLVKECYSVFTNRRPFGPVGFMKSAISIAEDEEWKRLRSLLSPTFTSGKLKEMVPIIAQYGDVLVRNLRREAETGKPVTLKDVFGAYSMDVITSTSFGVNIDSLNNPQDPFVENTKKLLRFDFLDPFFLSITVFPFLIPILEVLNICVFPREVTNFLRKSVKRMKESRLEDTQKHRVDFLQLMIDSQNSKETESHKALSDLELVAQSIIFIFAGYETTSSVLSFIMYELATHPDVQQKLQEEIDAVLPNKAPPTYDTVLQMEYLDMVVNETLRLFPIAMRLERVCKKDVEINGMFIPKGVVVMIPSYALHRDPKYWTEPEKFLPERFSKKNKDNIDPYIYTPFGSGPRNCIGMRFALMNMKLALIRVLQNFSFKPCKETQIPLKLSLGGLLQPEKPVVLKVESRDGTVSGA

Cc1cccc(C)c1NC(=O)CN1CCCC1=O
-12.8%: activity change, negative = inhibition [8]
inactive: Potency [1] | Potency [2] | Potency [3] | Potency [4] | Potency [5] | Potency [6] | Potency [7]

Cc1ccc(S(=O)(=O)N[C@@H](CCCCN)C(=O)CCl)cc1
inactive: Potency [1] | Potency [2] | Potency [3] | outcome [9] | Potency [4]
active: Potency [5] 17.2 µM

CCN(CC)CCN1C(=O)CN=C(c2ccccc2F)c2cc(Cl)ccc21
inactive: Potency [1] | Potency [3] | Potency [4] | Potency [6]
active: Potency [5] 13.8 µM

CCN(C(C)=O)c1cccc(-c2ccnc3c(C#N)cnn23)c1
inactive: Potency [1] | Potency [3] | outcome [9] | Potency [4] | Potency [5]

C[C@]12CCC(=O)C(O)=C1CC[C@@H]1[C@@H]2CC[C@]2(C)C(=O)CC[C@@H]12
inactive: Potency [1] | Potency [3] | outcome [9] | Potency [4] | Potency [5] | Potency [6] | Potency [7] | Potency [8]

CCCN1CCC[C@@H]2Cc3[nH]ncc3C[C@H]21
inactive: Potency [1] | Potency [2] | Potency [3] | outcome [9] | Potency [4] | Potency [5] | Potency [6]

NN=C(N)N
inactive: Potency [1] | Potency [2] | Potency [3] | Potency [4] | Potency [5] | Potency [6] | Potency [7]
4.5%: activity change, negative = inhibition [8]

Cc1ccc2c(c1)C1CN(C)CCC1N2 (stereo unspecified)
active: Potency [5] 4.25 µM
inactive: Potency [1] | Potency [3] | outcome [9] | Potency [4] | Potency [6]

CN(C)CCc1ccc(O)cc1
inactive: Potency [1] | Potency [3] | outcome [9] | Potency [4] | Potency [5] | Potency [6]

C[C@]12C/C(=C/O)C(=O)C[C@@H]1CC[C@@H]1[C@@H]2CC[C@@]2(C)[C@H]1CC[C@]2(C)O
inactive: Potency [1] | Potency [3]

O=C(NC(O)C(Cl)(Cl)Cl)NC(O)C(Cl)(Cl)Cl (stereo unspecified)
inactive: Potency [1] | Potency [3] | Potency [4] | Potency [5] | Potency [6]

CCOC(=O)C1(c2ccccc2)CCN(CCC(C#N)(c2ccccc2)c2ccccc2)CC1
active: Potency [5] 1.74 µM | Potency [6] 1.55 µM
inactive: Potency [1] | Potency [3] | Potency [4]

NCCc1cc(O)c(O)cc1O
inactive: Potency [1] | Potency [3] | outcome [9] | Potency [4] | Potency [5] | Potency [6]

COc1ccc(C(=O)c2c(C)n(CCN3CCOCC3)c3ccccc23)cc1
inactive: Potency [1] | Potency [3] | outcome [9] | Potency [4]
active: Potency [5] 12.3 µM | Potency [6] 5.49 µM | Potency [8] 31.6 µM

CC(O)(CS(=O)(=O)c1ccc(F)cc1)C(=O)Nc1ccc(C#N)c(C(F)(F)F)c1 (stereo unspecified)
inactive: Potency [1] | Potency [2] | Potency [3] | Potency [7]
-21.9%: activity change, negative = inhibition [8]

c1ccc(C2CC2)c(OCC2=NCCN2)c1
inactive: Potency [1] | Potency [2] | Potency [3] | Potency [4] | Potency [6]
active: Potency [5] 4.36 µM

CCOP(=S)(OCC)Oc1cc(C)nc(C(C)C)n1
inactive: Potency [1] | Potency [3] | Potency [4] | Potency [5]
active: Potency [6] 1.95 µM

c1ccc2c(c1)OCC(C1=NCCN1)O2 (stereo unspecified)
inactive: Potency [1] | Potency [2] | Potency [3] | outcome [9] | Potency [6]
active: Potency [5] 19.5 µM

CC(C)CC(N(C)C)C1(c2ccc(Cl)cc2)CCC1 (stereo unspecified)
active: Potency [5] 4.36 µM
2.03%: activity change, negative = inhibition [8]
inactive: Potency [1] | Potency [3] | Potency [10] | Potency [11] | max response [12] 6.57% | outcome [9] | Potency [4] | Potency [6] | Potency [7]

CC(=O)[C@H]1CC[C@H]2[C@@H]3CC[C@H]4C[C@](C)(O)CC[C@]4(C)[C@H]3CC[C@]12C
inactive: Potency [1] | Potency [2] | Potency [3] | Potency [4] | Potency [6]
active: Potency [5] 1.23 µM

O=C1NCN(c2ccccc2)C12CCN(CC1COc3ccccc3O1)CC2 (stereo unspecified)
active: Potency [5] 0.0245 µM | Potency [6] 6.17 µM
inactive: Potency [1] | Potency [2] | Potency [3] | Potency [4]

COc1ccccc1N1CCNCC1
inactive: Potency [1] | Potency [2] | outcome [9] | Potency [4] | Potency [5] | outcome [13] | Potency [6]

CC[N+](CC)(CC)CC
inactive: Potency [1] | Potency [3] | Potency [4] | Potency [5] | Potency [6]

CO[C@]12CC[C@@]3(C[C@@H]1[C@](C)(O)C(C)(C)C)[C@@H]1Cc4ccc(O)c5c4[C@@]3(CCN1CC1CC1)[C@H]2O5
inactive: Potency [1] | Potency [3]
active: Potency [5] 0.353 µM

O=C(O)c1ccc2[nH]cc(CCCCN3CC=C(c4ccccc4)CC3)c2c1
inactive: Potency [1] | Potency [3] | Potency [4] | Potency [6]
active: Potency [5] 15.5 µM

C[C@@H]1CC(=O)NN=C1c1ccc(NN=C(C#N)C#N)cc1
inactive: Potency [7]

CC1NCCOC1c1ccccc1 (stereo unspecified)
inactive: Potency [1] | Potency [3] | Potency [4] | Potency [6]

Clc1cccc(N2CCNCC2)c1
inactive: Potency [1] | Potency [3] | Potency [4] | Potency [6]
active: Potency [5] 8.71 µM

CO[C@@H](C(=O)N1Cc2[nH]nc(NC(=O)c3ccc(N4CCN(C)CC4)cc3)c2C1)c1ccccc1
active: Potency [14] 0.482 µM
-64.7%: activity change, negative = inhibition [8]
